Results taken from PubChem BioAssay (NCI).
About 83,000 compounds went through this panel and 20% of them were active in at least one assay; those are over-represented in the sample as a whole.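 Testing used 96-well plates and a 48-hour single-concentration exposure. Example: -40 means 40% of the starting cells died.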 Values without a mark were called inactive. The source made the active and inactive calls. Rule for the calls: active = growth percent below 10; inactive = the rest.

Legend:
Test in all cases: NCI-60 one-dose screen, 48 h (100 = growth as untreated, 0 = no growth, -100 = all killed)
[1] = test system: DU-145 prostate; conditions: 10 µM unless noted
[2] = test system: K-562 leukemia; conditions: 10 µM unless noted
[3] = test system: MALME-3M melanoma; conditions: 10 µM unless noted
[4] = test system: MDA-MB-231 breast; conditions: 10 µM unless noted
[5] = test system: RXF 393 renal; conditions: 10 µM unless noted
[6] = test system: SF-268 CNS; conditions: 10 µM unless noted
[7] = test system: SF-295 CNS; conditions: 10 µM unless noted
[8] = test system: SF-539 CNS; conditions: 10 µM unless noted
[9] = test system: UACC-257 melanoma; conditions: 10 µM
[10] = test system: M14 melanoma; conditions: 10 µM unless noted
[11] = test system: HCT-15 colon; conditions: 10 µM unless noted
[12] = test system: HT29 colon; conditions: 10 µM unless noted
[13] = test system: SNB-19 CNS; conditions: 10 µM unless noted
[14] = test system: U251 CNS; conditions: 10 µM unless noted
[15] = test system: PC-3 prostate; conditions: 10 µM unless noted
[16] = test system: SK-MEL-5 melanoma; conditions: 10 µM unless noted
[17] = test system: UACC-62 melanoma; conditions: 10 µM unless noted
[18] = test system: LOX IMVI melanoma; conditions: 10 µM unless noted
[19] = test system: SK-MEL-28 melanoma; conditions: 10 µM unless noted

| Compound | growth [1] | growth [2] | growth [3] | growth [4] | growth [5] | growth [6] [%] | growth [7] | growth [8] | growth [9] | growth [10] | growth [11] | growth [12] | growth [13] | growth [14] | growth [15] | growth [16] | growth [17] | growth [18] | growth [19] |
| --- | --- | --- | --- | --- | --- | --- | --- | --- | --- | --- | --- | --- | --- | --- | --- | --- | --- | --- | --- |
| Oc1ccc(-c2nnc(SCc3ccc(O)c4ncccc34)o2)cc1 | 21.2% | 14.2% | 18.7% | 24.5% | -3.04% (active) | 15.9 | 0.187% (active) | 13.8% | 1.45% (active) | 0.609% (active) | 7.43% (active) | 24% | 12.8% | 13.2% | 9.97% (active) | -17.1% (active) | -12.7% (active) | 7.94% (active) | 22.7% |
| N#Cc1c(-c2cccs2)cc(-c2cnccn2)nc1SCC(=O)NNC(=S)Nc1ccc(F)cc1 | 109% | 92.2% | 127% | 94.5% | 141% | 106 | 106% | 98.1% | 112% | 104% | 102% | 116% | 94.7% | 101% | 99.3% | 89.5% | 87.8% | 72.1% | 114% |
| O=C(COc1ccc(/C=C2\SC(=O)NC2=O)cc1)Nc1ccc(C(=O)/C=C/c2cc3ccccc3nc2Cl)cc1 | 88.7% | 41% | 98.5% | 86.6% | 1.92% (active) | 78.2 | 75.6% | 81.5% | 75.3% | 80% | 76.8% | 4.19% (active) | 82% | 69% | 65.6% | 33.5% | 70.6% | 47.8% | 99.2% |
| O=C1NC(=O)/C(=C/c2ccc(OCc3cc4ccccc4nc3Cl)cc2)S1 | 100% | 75.2% | 103% | 88.2% | 111% | 110 | 96.4% | 104% | 98% | 104% | 88.3% | 117% | 100% | 101% | 92% | 84.4% | 83.7% | 56.4% | 104% |
| Oc1ccc(-c2nnc(SCc3ccc(O)c4ncccc34)n2-c2ccccc2)cc1 | 24.6% | 10.8% | 3.9% (active) | 30.1% | -7.54% (active) | 10.2 | 5.53% (active) | -6.02% (active) | -4.16% (active) | -28% (active) | 20.3% | 24.9% | 14.7% | 9.39% (active) | 32.3% | -44.6% (active) |  | 5.09% (active) | 17% |
| CCOC(=O)c1c(NC(=O)c2cccc(C(F)(F)F)c2)sc2c(CN3CCN(C)CC3)c(O)ccc12 | -85.6% (active) | 1.42% (active) | -86.6% (active) | -75.5% (active) | 35.1% | 26.2 | -81% (active) | -94.7% (active) | 28.1% | -54.6% (active) | -82.3% (active) | -31.6% (active) | -53.9% (active) | -79.1% (active) | -33.9% (active) | 52.7% | -67.5% (active) | -94.7% (active) | -60.5% (active) |
| O=C(CN1C(=O)CSC1=O)Nc1ccc(C(=O)/C=C/c2cc3ccccc3nc2Cl)cc1 | 90.3% | 37.2% | 91.8% | 90.4% | 17.6% | 78.8 | 77% | 79.1% | 75.3% | 83.7% | 79.3% | 17.4% | 83.4% | 77.2% | 70.5% | 34% | 74% | 37.5% | 95.4% |
| O=C(CCCCCCN1CC(=O)N2[C@@H](c3cccc(Br)c3)c3[nH]c4ccccc4c3C[C@H]2C1=O)NO | 24.2% | 15.5% | 29.3% | 11.7% | -16.7% (active) | 24.9 | 15.6% | 32.2% | 44.9% | 27.4% | 68.7% | 14.8% | 38% | 25% |  | 15.2% | 1.57% (active) | -59.8% (active) | 26.6% |
